Source: PubChem
USP28 block = inhibitors of human USP28 deubiquitinase. Ubiquitin carboxyl-terminal hydrolase 28 (Homo sapiens), Q96RU2. purified USP28, Ub-rhodamine cleavage fluorescence, 30 min. inhibition, % at 25 µM. actives 3% (n = 47,000). AID 1645857, 2021
USP17 inh = inhibitors of human USP17 deubiquitinase; purified USP17, Ub-rhodamine cleavage fluorescence, 3 h; inhibition, % at 50 µM; Ubiquitin carboxyl-terminal hydrolase 17-like protein 5 (Homo sapiens), A8MUK1; actives 6.5% (n = 47,000); AID 1645855, 2021
OTUD3 inh = inhibitors of human OTUD3 deubiquitinase; actives 0.7% (n = 47,000); OTU domain-containing protein 3 (Homo sapiens), Q5T2D3; purified OTUD3, Ub-rhodamine fluorescence, 2 h; inhibition, % at 25 µM
USP30 block = inhibitors of human USP30 deubiquitinase | Ubiquitin carboxyl-terminal hydrolase 30 (Homo sapiens), Q70CQ3 | inhibition, % at 25 µM | purified USP30, Ub-rhodamine cleavage fluorescence | actives 5.3% (n = 47,000)
Numbers without * were called inactive; . = no result shown. An excerpt weighted towards active compounds, which were near 11% of everything screened. Rule as the data show it: active = inhibition above about 30%; inactive = the rest.

SMILES	USP28 block	USP17 inh	OTUD3 inh	USP30 block
Nc1ncnc2c1ncn2[C@@H]1O[C@H](CO)C[C@@H]1O	44*	50*	50*	29
Cc1cc(C(=O)N2CCCCC2)c2c(=O)n(Cc3cccc(F)c3)c(=O)n(C)c2n1	-11	-9	-11	-11
c1cnc(-c2nc(-c3ccc(-c4csc(C5CC5)n4)cc3)no2)cn1	-55	-68	-54	-245
CC(OC(=O)c1ccccc1Sc1ccccc1C#N)C(=O)Nc1cccc([N+](=O)[O-])c1 (centres undefined)	27	26	13	36*
Cc1ccccc1CN1CCC[C@H]1c1nc(-c2cncnc2N)no1	-12	-18	-9	-44
COc1ccccc1Nc1ncc(C(=O)NCc2ccc3c(c2)OCO3)c2ccccc12	5	32*	10	14
Cc1ccc(NC(=O)c2cccc(N3C(=O)C(C)(C)CS3(=O)=O)c2)cc1	5	-6	3	-1
Cn1c2ccccc2c(=O)c2c(=O)n(Cc3ccccc3)c(-c3ccc(C(C)(C)C)cc3)nc21	-7	50*	-7	2
COc1ccc(Cn2c(=O)[nH]c3cc(C(=O)NCCCN4CCN(c5cccc(Cl)c5)CC4)ccc3c2=O)cc1	11	51*	20	46*
CC(=O)N1CCc2cc(CNC(=O)Nc3cc(C)ccc3C)ccc21	13	43*	12	67*
COc1ccc(CNC(=O)CN2CCSc3ccccc32)cc1	-10	-15	-4	-16
Cc1ccc(C(=O)Nc2ncc3c(n2)CC(C)(C)CC3=O)cc1	12	20	7	37*
O=C1NCc2ccccc2CC12CCN(Cc1cccc(F)c1F)C2 (centres undefined)	-22	-20	-5	-67
COc1cccc(NC(=O)C2CCC(CNS(=O)(=O)c3ccc4c(c3)C(C)(C)C(=O)N4C)CC2)c1 (centres undefined)	76*	0	-7	0
N#Cc1cccc(NC(=O)Nc2cccn(Cc3ccccc3F)c2=O)c1	82*	85*	84*	27
O=C(COc1ccc(Cl)cc1)NCc1nnc(SCC(=O)Nc2nc3ccccc3s2)o1	16	33*	-20	-75
O=C(Nc1nccs1)C1c2ccccc2C(=O)N(c2ccccc2)C12CCCCC2 (centres undefined)	-10	34*	-3	-8
COc1cc(O)c2c(=O)c(OC)c(-c3cccc(Cl)c3O)oc2c1OC	1	-32	1	20
COc1ccc([N+](=O)[O-])cc1NS(=O)(=O)c1cc(C(=O)NCc2cccnc2)ccc1Cl	0	-21	6	17
CCCCCCC(C)/C=C(C)/C=C/C(=O)N[C@H]1CC2(O[C@H]1O)[C@@H]1O[C@@H]1C(=O)[C@@H]1O[C@@H]12 (some centres undefined)	5	30*	-9	42*
Cc1ccc(NC(=O)COc2ccccc2/C=C2/NC(=O)N(Cc3ccc(F)cc3)C2=O)cc1	39*	29	6	45*
CCOc1ccc(S(=O)(=O)N(CC(=O)NCc2ccccc2C)c2ccccc2)cc1	15	45*	7	26
O=C(COC(=O)c1ccc2c(=O)n3c(nc2c1)CCCCC3)c1ccc2c(c1)OCCO2	19	-6	-3	-2
O=c1[nH]cccc1NS(=O)(=O)c1ccc(F)cc1	5	86*	-9	-33
Cc1ccc(S(=O)(=O)N2CCC(n3cnnc3C3CC3)CC2)cc1Cl	3	-1	8	2
SMILES	USP28 block	USP17 inh	OTUD3 inh	USP30 block
O=C(c1nc(-c2cccc3[nH]ccc23)no1)N1CCCC1	6	41*	6	48*
Cc1cc(C)nc(NC(=O)c2csnn2)c1	-3	-2	-2	0
O=C(c1ccc(N2CCOCC2)nn1)N(Cc1ccccc1)c1ccccn1	11	0	13	27
O=c1c(O)c(-c2ccc(O)c(O)c2)oc2cc(O)cc(O)c12	98*	97*	95*	81*
O=c1c(Cc2ccccc2)coc2ccccc12	50*	12	12	24
CNc1nc(C2CCNCC2)nc2c1CN(S(=O)(=O)c1cc(F)ccc1OC)CC2	-1	-7	0	16
O=C(/C=C/c1ccccc1)Nc1c2c(nc3c1CCC3)CCCC2	11	21	9	40*
Cc1ccc(S(=O)(=O)CCc2nc(-c3ccc(N4CCC(C)CC4)cc3)no2)cc1	7	.	0	45*
Cc1nc(-c2noc3ccc(C(=O)Nc4cccnc4)cc23)cs1	0	-20	1	72*
COC1=CC(=O)c2c(O)c3c(c(C)c2C1=O)C[C@@]1(O)[C@H](O[C@H]2CC[C@H](O[C@H]4C[C@@](C)(O)[C@H](OC(=O)c5c(C)ccc(C)c5O)[C@H](C)O4)[C@@H](C)O2)C(=O)C(C(C)=O)=C(O)[C@@]1(O)C3=O	63*	22	53*	-79
c1ccc(-c2cc3c(NCC4CCCO4)ncnc3s2)cc1 (centres undefined)	0	-2	0	-4
O=C(Nc1nc(C(=O)N2CCN(c3cccc(Cl)c3Cl)CC2)co1)c1cnccn1	-13	-32	7	-18
Cc1ccc(NC(=O)c2ccc(Nc3nnc(C)c4ccccc34)cc2)cc1	75*	52*	-2	8
CCOc1ccc(NCc2nc3ccccc3n2Cc2ccccc2)cc1	11	16	4	3
CCCn1c(N)c(NC(=O)c2ccc([N+](=O)[O-])cc2)c(=O)n(CCC)c1=O	5	-12	15	18
CCc1nc(SCC(=O)c2ccc(F)cc2)c2oc3ccccc3c2n1	-12	-10	-7	0
COc1cc(COc2ccc3c(C)c(CC(=O)N4CC[C@@]5(O)CCCC[C@H]5C4)c(=O)oc3c2C)cc(OC)c1OC	10	48*	25	50*
COc1ccc(S(=O)(=O)c2cnc3ccc(Cl)cc3c2NCc2ccccc2)cc1	4	2	-1	30*
CC(C)Cc1nc2oc3c(NCCCO)ncnc3c2c2c1CCCC2	22	-2	0	15
Cc1ccc(-c2cc(-c3ccc(F)cc3)[nH]c(=O)c2C#N)cc1	.	67*	-2	.
Cc1ccc(C(=O)Oc2cn(CC(C)C)c3nc(-c4ccc(C)cc4)n4c5ccccc5nc4c23)cc1	-5	-9	-8	-43
O=C(Cn1cc(-c2nnc(CN3CCCCC3)o2)c2ccccc21)NCCC1=CCCCC1	-5	-2	-2	8
CCOC(=O)c1ccccc1NC(=O)CSc1ccc2nnc(CCNS(=O)(=O)c3ccc(C)cc3)n2n1	9	-2	18	31*
COc1ccc(CC(=O)NCc2ccc3c(c2)cc(C)n3C)cc1OC	-56	-31	-47	-213
Cc1ccc(CNC(=O)CCc2nnc3c(=O)n(-c4ccc(C)c(C)c4)ccn23)cc1	33*	32*	27	40*
Cc1nc2c(c(=O)[nH]1)CC[C@@H]1CN(Cc3cccc4nccnc34)C[C@H]21	-23	-16	-5	-32
O=C(N[C@@H]1C[C@@H](Oc2cccc(F)c2)[C@H](O)[C@H]1O)c1ccc(F)cc1	-7	-13	-14	-19
COc1ccc(CC(=O)N2CCc3cc(OC)c(OC)cc3C2COc2ccc([N+](=O)[O-])cc2)cc1 (centres undefined)	13	2	10	44*
